# PubChem BioAssay AID1159580 (chemical genetic matrix, 2015)
# Several values for one entry are separate records, joined by “and”; a condition that tells them apart may be missing. Equal values may be shown once. About 2,000 (36%) of roughly 5,500 compounds were called active. Another 18% or so got no clear call; they are omitted. The list shows a part of the results. Values without a mark were called inactive. No stated cut-off is given here; in the data, active means normalized growth mostly below about 0.91 (no sharp cut-off); inconclusive means no clear call, values can overlap the other calls; inactive means mostly above about 0.92.
# Experiment: chemical genetic growth profiling, strain panel (AID 1159580);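 further: tested at 20 µM; growth read once vehicle control cultures reached saturation at 30 °C; 1 = growth at the plate median or of vehicle wells; lower values mean less growth of the strain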
# Settings: growth OD
# [1] = S. cerevisiae deletion strains, locus YAL013W, strain DEP1, hits give low values
# [2] = S. cerevisiae deletion strains, locus YBR229C, strain ROT2, hits give low values
# [3] = S. cerevisiae deletion strains, locus YDL101C, strain DUN1, hits give low values
# [4] = S. cerevisiae deletion strains, locus YDL134C, strain PPH21, hits give low values
# [5] = S. cerevisiae deletion strains, locus YDR150W, strain NUM1, hits give low values
# [6] = S. cerevisiae deletion strains, locus YEL061C, strain CIN8, hits give low values
# [7] = S. cerevisiae deletion strains, locus YGR078C, strain PAC10, hits give low values
# [8] = S. cerevisiae deletion strains, locus YHR030C, strain SLT2, hits give low values
# [9] = S. cerevisiae deletion strains, locus YHR087W, strain rtc3, hits give low values
# [10] = S. cerevisiae deletion strains, locus YJR043C, strain POL32, hits give low values
# [11] = S. cerevisiae deletion strains, locus YJR075W, strain HOC1, hits give low values
# [12] = S. cerevisiae deletion strains, locus YLR039C, strain RIC1, hits give low values
# [13] = S. cerevisiae deletion strains, locus YLR058C, strain SHM2 (second series), hits give low values
# [14] = S. cerevisiae deletion strains, locus YLR085C, strain ARP6, hits give low values
# [15] = S. cerevisiae deletion strains, locus YLR262C, strain YPT6, hits give low values
# [16] = S. cerevisiae deletion strains, locus YML094W, strain GIM5, hits give low values
# [17] = S. cerevisiae deletion strains, locus YMR219W, strain ESC1, hits give low values
# [18] = S. cerevisiae deletion strains, locus YMR263W, strain SAP30, hits give low values
# [19] = S. cerevisiae deletion strains, locus YNL153C, strain GIM3, hits give low values
# [20] = S. cerevisiae deletion strains, locus YNL298W, strain CLA4 (second series), hits give low values
# [21] = S. cerevisiae deletion strains, locus YNL322C, strain KRE1, hits give low values
# [22] = S. cerevisiae deletion strains, locus YNR030W, strain Alg12, hits give low values
# [23] = S. cerevisiae deletion strains, locus YPL055C, strain LGE1, hits give low values
# [24] = S. cerevisiae deletion strains, locus YPL241C, strain CIN2, hits give low values
# [25] = S. cerevisiae deletion strains, locus YPR135W, strain CTF4, hits give low values
smiles,measurement,setting,value
COc1cc(OC)cc(N2C(=O)C=CC2=O)c1,normalized growth,[1],0.0543 (active)
same,normalized growth,[2],0.0573 (active)
same,normalized growth,[3],0.0709 (active)
same,normalized growth,[4],0.0477 (active)
same,normalized growth,[5],0.05 (active)
same,normalized growth,[6],0.0533 (active)
same,normalized growth,"S. cerevisiae deletion strains, locus YGR052W, strain FMP48, hits give low values",0.129 (active)
same,normalized growth,[7],0.802 (active)
same,normalized growth,[8],0.0734 (active) and 0.115 (active)
same,normalized growth,"S. cerevisiae deletion strains, locus YHR079C, strain IRE1, hits give low values",0.231 (active)
same,normalized growth,"S. cerevisiae deletion strains, locus YHR082C, strain KSP1, hits give low values",0.112 (active)
same,normalized growth,[9],0.0623 (active)
same,normalized growth,"S. cerevisiae deletion strains, locus YJL095W, strain BCK1, hits give low values",0.127 (active)
same,normalized growth,[10],0.0486 (active)
same,normalized growth,"S. cerevisiae deletion strains, locus YJR066W, strain TOR1, hits give low values",0.113 (active)
same,normalized growth,[11],0.0671 (active)
same,normalized growth,"S. cerevisiae deletion strains, locus YKL171W, strain NNK1, hits give low values",0.0984 (active)
same,normalized growth,"S. cerevisiae deletion strains, locus YKL203C, strain TOR2, hits give low values",0.107 (active)
same,normalized growth,[12],0.0602 (active)
same,normalized growth,[13],0.0529 (active)
same,normalized growth,[14],0.0621 (active)
same,normalized growth,"S. cerevisiae deletion strains, locus YLR113W, strain HOG1, hits give low values",0.184 (active)
same,normalized growth,[15],0.0582 (active)
same,normalized growth,[16],0.0622 (active)
same,normalized growth,[17],0.0491 (active)
same,normalized growth,[18],0.0514 (active)
same,normalized growth,[19],0.0557 (active)
same,normalized growth,"S. cerevisiae deletion strains, locus YNL183C, strain NPR1, hits give low values",0.131 (active)
same,normalized growth,"S. cerevisiae deletion strains, locus YNL207W, strain RIO2, hits give low values",0.0908 (active)
same,normalized growth,[20],0.0613 (active)
same,normalized growth,[21],0.0499 (active)
same,normalized growth,[22],0.0629 (active)
same,normalized growth,"S. cerevisiae deletion strains, locus YOR119C, strain RIO1, hits give low values",0.121 (active)
same,normalized growth,"S. cerevisiae deletion strains, locus YOR231W, strain MKK1, hits give low values",0.185 (active)
same,normalized growth,[23],0.07 (active)
same,normalized growth,[24],0.0792 (active)
same,normalized growth,"S. cerevisiae deletion strains, locus YPL256C, strain CLN2, hits give low values",0.146 (active)
same,normalized growth,[25],0.18 (active)
CCC(=O)Nc1cc(OC)cc(OC)c1,normalized growth,[1],1
same,normalized growth,[2],1.01
same,normalized growth,[3],1.01
same,normalized growth,[4],1
same,normalized growth,[5],0.908
same,normalized growth,[6],1
same,normalized growth,[7],1.01
same,normalized growth,[8],1.01
same,normalized growth,[9],1
same,normalized growth,[10],0.963
same,normalized growth,[11],0.98
same,normalized growth,[12],1.04
same,normalized growth,[13],1.01
same,normalized growth,[14],0.973
same,normalized growth,[15],1.02
same,normalized growth,[16],1.03
same,normalized growth,[17],0.999
same,normalized growth,[18],0.987
same,normalized growth,[19],0.997
same,normalized growth,[20],1.01
same,normalized growth,[21],1.01
same,normalized growth,[22],1.01
same,normalized growth,"S. cerevisiae deletion strains, locus YOL006C, strain TOP1, hits give low values",0.998
same,normalized growth,[23],1.13
same,normalized growth,[24],1.03
same,normalized growth,[25],1.06
same,normalized growth,"S. cerevisiae strains, strain wild type, hits give low values",1.02
